In ChEMBL document CHEMBL4296182, “CO-ADD screening of NIH NCI Diversity Set V” one finds Inhibition data, which are given here for 25 compounds.

For part of these data: Results with a measured potency or affinity are listed apart.

As usually defined, the Inhibition is the relative decrease from the control value, in per cent.

In one experiment the test system is Staphylococcus aureus. Put plainly: Antibacterial activity against Staphylococcus aureus MRSA ATCC 43300 (CO-ADD:GP_020); MIC in CAMBH media using NBS plates, by Resazurin F(560/590). To be noted: Concentration 20 uM, ASSAY_TEST Inhibition of Bacterial Growth, detection method Resazurin, Fluorescence (ex560/em590), MEDIA CAMHB, plate type 384well, CORNING #3640, time 18 hr. Type of experiment: functional. (In general: Resazurin is reduced to fluorescent resorufin, in cell work by metabolically active cells.)

In another experiment the test system is Acinetobacter baumannii. Put plainly: Antibacterial activity against Acinetobacter baumannii ATCC 19606 (CO-ADD:GN_034); MIC in CAMBH media using NBS plates, by Resazurin F(560/590). The experiment is classed as functional. Conditions: Concentration 20 uM, ASSAY_TEST Inhibition of Bacterial Growth, detection method Resazurin, Fluorescence (ex560/em590), MEDIA CAMHB, plate type 384well, CORNING #3640, time 18 hr.

In a further experiment the test system is Escherichia coli. Put plainly: Antibacterial activity against Escherichia coli ATCC 25922 (CO-ADD:GN_001); MIC in CAMBH media using NBS plates, by Resazurin F(560/590). Conditions: Concentration 20 uM, ASSAY_TEST Inhibition of Bacterial Growth, detection method Resazurin, Fluorescence (ex560/em590), MEDIA CAMHB, plate type 384well, CORNING #3640, time 18 hr. The experiment is classed as functional.

Another experiment concerns Klebsiella pneumoniae. Conditions: Concentration 20 uM; ASSAY_TEST Inhibition of Bacterial Growth; detection method Absorption (OD600); MEDIA CAMHB; plate type 384well; NBS; CORNING #3640; time 18 hr.
Another experiment has as its system Candida albicans. Conditions: 20 µM.
Another experiment relates to Cryptococcus neoformans. To be noted: Concentration 20 uM; ASSAY_TEST Inhibition of Fungal Growth; detection method Resazurin; Absorption (OD600-OD570); plate type 384well; NBS; CORNING #3640.

Regarding `O=[N+]([O-])c1ccccc1/C=C/C=N/N=C/c1ccccc1O`, the Inhibition with Staphylococcus aureus is 0.05%; in the experiment on Acinetobacter baumannii, -15.14%; in the experiment on Escherichia coli, 9.06%; in the experiment with Klebsiella pneumoniae, 2.2%; in the experiment on Candida albicans, 2.43%; in the experiment with Cryptococcus neoformans, 3.86%.
As for `O=[N+]([O-])c1ccc2[nH]c3nc4ccccc4nc3c2c1`, the Inhibition in the experiment with Staphylococcus aureus is 17.59%; in the experiment on Acinetobacter baumannii, 16.49%; in the experiment on Escherichia coli, -1.33%; in the experiment with Klebsiella pneumoniae, -1.62%; in the experiment with Candida albicans it was 5.48%; in the experiment with Cryptococcus neoformans it was 44.37%.
`Cc1nc(NCc2ccccc2)c2cc[nH]c2n1` [ROLODINE]: the Inhibition in the experiment with Staphylococcus aureus is -1.89%; in the experiment with Acinetobacter baumannii, -12.81%; in the experiment on Escherichia coli it was 4.8%; in the experiment on Klebsiella pneumoniae it was 9.06%; with Candida albicans it was 2.35%; with Cryptococcus neoformans it was -8.43%.
`Cc1ccc(/N=N/c2c(O)c3ccccc3[nH]c2=O)c(S(=O)(=O)N(C)C)c1`: the Inhibition was 12.78% with Staphylococcus aureus; 7.24% in the experiment on Acinetobacter baumannii; 9.06% with Escherichia coli; 6.43% in the experiment with Klebsiella pneumoniae; -0.31% with Candida albicans; -5.24% in the experiment with Cryptococcus neoformans.
On to `COc1ccc(CN2CCOC2=O)cc1OC`, for which the Inhibition with Staphylococcus aureus is 2.93%; in the experiment with Acinetobacter baumannii, -8.7%; in the experiment with Escherichia coli, 2.98%; in the experiment with Klebsiella pneumoniae it was 20.13%; in the experiment with Candida albicans, -0.97%; with Cryptococcus neoformans, -5.16%.
In the case of `CC(C)c1cc(C(F)(F)F)nc(NNc2nc(C(C)C)cc(C(F)(F)F)n2)n1`, the Inhibition in the experiment with Staphylococcus aureus was 18.88%; in the experiment on Acinetobacter baumannii it was -11.48%; with Escherichia coli, 9.37%; in the experiment on Klebsiella pneumoniae, 26.13%; with Candida albicans, 9.95%; in the experiment on Cryptococcus neoformans, -5.35%.
For `COc1ccc(CC(=O)c2ccc(O)cc2O)cc1` [ONONETIN], the Inhibition in the experiment on Staphylococcus aureus is 1.4%; in the experiment with Acinetobacter baumannii it was 4.43%; in the experiment on Escherichia coli it was 2.27%; in the experiment with Klebsiella pneumoniae, 20.95%; with Candida albicans, 17.6%; in the experiment with Cryptococcus neoformans, -13.72%.
With `CCOC(=O)c1[nH]c(CO)c(C(=O)OCC)c1C`, the Inhibition was 12.97% with Staphylococcus aureus; 11.05% in the experiment on Acinetobacter baumannii; 2.06% with Escherichia coli; 19.54% with Klebsiella pneumoniae; 9.36% in the experiment on Candida albicans; -4.6% in the experiment with Cryptococcus neoformans.
Regarding `CN1CCC(n2[nH]c(-c3ccccc3)c(Cc3ccccc3)c2=O)CC1` [BENZPIPERYLON], the Inhibition in the experiment on Staphylococcus aureus is 11.83%; in the experiment with Acinetobacter baumannii it was -21.66%; in the experiment with Escherichia coli it was 9.93%; in the experiment with Klebsiella pneumoniae it was 7.59%; with Candida albicans it was -2.02%; in the experiment with Cryptococcus neoformans, -11.9%.
Consider `O=C1CSCc2nc3ccccc3n21`, for which the Inhibition in the experiment on Staphylococcus aureus was 4.29%; with Acinetobacter baumannii, -8.34%; with Escherichia coli, 5.14%; with Klebsiella pneumoniae, 18.88%; with Candida albicans it was 1.65%; in the experiment with Cryptococcus neoformans, -7.32%.
With `CCOC(=O)c1nn(-c2ccccc2)cc1O`, the Inhibition was -14.3% in the experiment with Staphylococcus aureus; -10.69% with Acinetobacter baumannii; -0.72% in the experiment on Escherichia coli; -1.36% with Klebsiella pneumoniae; 0.93% in the experiment with Candida albicans; -2.21% in the experiment with Cryptococcus neoformans.
For `Nc1ccc(C(=O)Oc2ccc([N+](=O)[O-])cc2)cc1`, the Inhibition was 12.07% with Staphylococcus aureus; 4.99% in the experiment with Acinetobacter baumannii; 4.45% in the experiment with Escherichia coli; 11.91% in the experiment on Klebsiella pneumoniae; 3.13% in the experiment on Candida albicans; -14.05% with Cryptococcus neoformans.
For `O=C(Cn1nnc(N2CCCCC2)n1)N/N=C/c1ccccc1O`, the Inhibition with Staphylococcus aureus was 17.81%; with Acinetobacter baumannii, 3.41%; in the experiment with Escherichia coli it was 7.77%; with Klebsiella pneumoniae, 2.1%; in the experiment on Candida albicans, -0.19%; in the experiment with Cryptococcus neoformans it was -9.12%.
For the compound `CCOC(=O)Nc1csnn1`, the Inhibition was 13.65% in the experiment with Staphylococcus aureus; -5.72% in the experiment on Acinetobacter baumannii; 13.49% in the experiment on Escherichia coli; 14.72% in the experiment on Klebsiella pneumoniae; 5.16% in the experiment on Candida albicans; -5.84% with Cryptococcus neoformans.
On to `O=C1NC(=O)N2CCSC2(Cc2ccccc2)N1` (stereo not given), for which the Inhibition was 11.67% with Staphylococcus aureus; 11.67% in the experiment on Acinetobacter baumannii; -4.61% with Escherichia coli; 17.33% in the experiment on Klebsiella pneumoniae; 4.4% with Candida albicans; -2.7% with Cryptococcus neoformans.
As for `COCC(=O)OC1CCn2c1nc1c2C(=O)C(C)=C(NC(C)=O)C1=O` (stereo not given), the Inhibition with Staphylococcus aureus is 9.15%; in the experiment with Acinetobacter baumannii, 12.44%; in the experiment with Escherichia coli it was -2.53%; in the experiment with Klebsiella pneumoniae it was 8.02%; in the experiment with Candida albicans, -3.01%; with Cryptococcus neoformans, -13.92%.
On to `CSc1nnc(-c2cccs2)[nH]1`, for which the Inhibition is 9.02% with Staphylococcus aureus; -12.85% with Acinetobacter baumannii; 11.01% with Escherichia coli; 0.04% with Klebsiella pneumoniae; 1.33% in the experiment with Candida albicans; -11.54% in the experiment with Cryptococcus neoformans.
`CN(C)CCCN1c2ccc3ccccc3c2Sc2cccc(Cl)c21`: the Inhibition in the experiment on Staphylococcus aureus was -10.96%; in the experiment with Acinetobacter baumannii it was 0.47%; with Escherichia coli, 9.47%; in the experiment on Klebsiella pneumoniae, 8.34%; with Candida albicans, 0.69%; in the experiment on Cryptococcus neoformans, 12.55%.
For `CCN(CC)CCN1c2ccccc2Sc2ccc3ccccc3c21`, the Inhibition with Staphylococcus aureus was 2.63%; in the experiment on Acinetobacter baumannii, -0.08%; in the experiment with Escherichia coli it was 11.87%; with Klebsiella pneumoniae it was 8.87%; in the experiment on Candida albicans, 0.24%; in the experiment on Cryptococcus neoformans, -5.58%.
As for `Cn1cnc([N+](=O)[O-])c1Sc1nnc(-c2cccnc2)n1C`, the Inhibition was 12.02% with Staphylococcus aureus; 15.57% in the experiment with Acinetobacter baumannii; -1.31% with Escherichia coli; 17.06% with Klebsiella pneumoniae; 6.51% in the experiment on Candida albicans; -6.62% in the experiment with Cryptococcus neoformans.
For the compound `C=CCN=C(NC#N)SC`, the Inhibition was -6.06% in the experiment with Staphylococcus aureus; -0.66% with Acinetobacter baumannii; -1.07% in the experiment with Escherichia coli; 5.62% in the experiment on Klebsiella pneumoniae; -0.02% in the experiment with Candida albicans; 0.87% in the experiment on Cryptococcus neoformans.
Take `CN(NC(=O)C(=O)NCc1ccco1)C(=O)NC1CCCCC1`: the Inhibition in the experiment with Staphylococcus aureus is 1.27%; with Acinetobacter baumannii, 11.61%; with Escherichia coli it was -11.28%; with Klebsiella pneumoniae, 10.63%; in the experiment on Candida albicans, 4.23%; in the experiment on Cryptococcus neoformans, 3.93%.
For the compound `CSc1nc(O)cc(Cl)n1`, the Inhibition was -1.6% in the experiment with Staphylococcus aureus; -4.84% in the experiment on Acinetobacter baumannii; 7.44% in the experiment with Escherichia coli; 11.43% with Klebsiella pneumoniae; 2.04% in the experiment on Candida albicans; -0.01% in the experiment on Cryptococcus neoformans.
As to `COc1cc(C(=O)C(=O)c2cc(OC)c(O)c(OC)c2)cc(OC)c1O`, the Inhibition in the experiment with Staphylococcus aureus is 3.22%; in the experiment with Acinetobacter baumannii, 7.73%; in the experiment on Escherichia coli, -5.19%; in the experiment on Klebsiella pneumoniae it was 5.73%; in the experiment with Candida albicans, 3.18%; in the experiment on Cryptococcus neoformans, 0.06%.
With `NCCN1CCNCC1`, the Inhibition is -1.38% in the experiment on Staphylococcus aureus; -9.37% in the experiment with Acinetobacter baumannii; 9.81% in the experiment on Escherichia coli; 11.04% in the experiment on Klebsiella pneumoniae; 1.05% with Candida albicans; 4.22% with Cryptococcus neoformans.
